Bioassay records from PubChem.
Most compounds without a hit are left out; they make up all but 4.8% or so of the library.
Wee1 stabilizer: Wee1 degradation inhibitors, primary screen, cell-based, HeLa, Wee1K328M-luciferase, luminescence; Wee1-like protein kinase (Homo sapiens), P30291; HeLa Luc-Wee1K328M stability; 100% = proteasome inhibitor MG132 effect; reporter increase, % at 5 µM; 220,000 tested, 1.2% active;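 active = activation above the mean of all tested compounds plus 3 SD, set per screening run, cut at about 8.8% in these data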;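 note: cells exposed to compound for 20 h before luminescence read; 0% = DMSO alone and 100% = MG132 at 30 µM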
Target sequence (P30291 whole entry K328M): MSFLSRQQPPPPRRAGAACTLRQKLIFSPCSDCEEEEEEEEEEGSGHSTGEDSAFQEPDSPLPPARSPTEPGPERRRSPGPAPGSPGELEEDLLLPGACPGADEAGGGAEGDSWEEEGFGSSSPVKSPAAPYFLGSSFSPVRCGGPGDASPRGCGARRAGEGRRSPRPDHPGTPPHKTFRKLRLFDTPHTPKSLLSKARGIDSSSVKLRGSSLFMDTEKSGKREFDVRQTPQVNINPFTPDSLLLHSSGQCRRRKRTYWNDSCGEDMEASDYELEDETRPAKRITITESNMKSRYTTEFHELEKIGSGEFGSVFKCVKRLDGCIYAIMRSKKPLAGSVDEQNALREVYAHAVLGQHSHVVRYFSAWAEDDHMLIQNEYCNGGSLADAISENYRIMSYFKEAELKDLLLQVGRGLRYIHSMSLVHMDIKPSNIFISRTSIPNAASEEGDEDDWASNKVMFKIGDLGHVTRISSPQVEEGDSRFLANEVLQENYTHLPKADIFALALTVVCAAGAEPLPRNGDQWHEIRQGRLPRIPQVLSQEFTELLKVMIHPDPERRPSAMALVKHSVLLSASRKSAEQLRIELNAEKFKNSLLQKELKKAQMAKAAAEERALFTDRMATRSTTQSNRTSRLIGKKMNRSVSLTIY
NF-kB neuron act: activators of NF-kB expression in neurons, primary screen, cell-based, HTS | 190,000 tested, 1.6% active | human neuronal cells, NF-kB reporter expression; active compounds read high | fold change at 12.5 µM; in the data active = fold change above about 3.3
STAT1 act: STAT1 signaling activators, primary screen, cell-based, HTS, luciferase reporter; NIH 3T3 STAT1-luciferase reporter, IFN-gamma, luminescence; 100% = IFN-gamma alone, no compound; activation (% of control), % at 5.5 µM; 200,000 tested, 2.6% active; AID 932, 2007;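 active = activation above the screen-wide mean activation plus 3 SD, cut at about 130% in these data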;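 note: raw ratio to IFN-gamma control signal so 100% means no change and 0% no light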
APP 5'UTR act: activators of APP 5'UTR luciferase reporter, primary screen, SH-SY5Y cells; SH-SY5Y APP 5'UTR luciferase reporter, luminescence; zero percent = DMSO vehicle wells; activation, % at 2 µM; AID 1276, 2008; 190,000 tested, 1% active;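 active = activation above a set limit, based on mean plus 3 SD of controls, cut at about 140% in these data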
APP transl inh: inhibitors of APP translation via 5'UTR reporter, primary screen, APP 5'UTR luciferase, SH-SY5Y cells | AID 1285, 2008 | inhibition, % at 2 µM | 190,000 tested, 0.82% active | SH-SY5Y APP 5'UTR-luciferase reporter, luminescence;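 active = inhibition above a set limit, derived from the sample mean plus 3 SD, cut at about 45% in these data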
Hsp70 activator: Hsp70 transcriptional activators, primary screen, cell-based, HeLa, Hsp70 promoter luciferase, luminescence, 10 µM; HeLa Hsp70 promoter luciferase reporter; scaled: vehicle 0, proteasome-inhibitor control 100%; activation, % at 10 µM; 200,000 tested, 0.04% active;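 active = activation above the mean across all tested compounds plus 3 SD, cutoff set per campaign, cut at about 5.5% in these data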;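 note: 100% = MG132 at 30 µM as the positive control and 0% = DMSO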
Wee1 degr conf: Wee1 degradation inhibitors, confirmation, cell-based, HeLa, Wee1K328M-luciferase, luminescence, triplicate; shares compounds with Wee1 stabilizer; HeLa Luc-Wee1K328M degradation; vehicle 0%, proteasome-blocked wells 100%; activation, % at 5 µM; 1,100 tested, 4% active; in the data active = activation above about 8.9%
* marks the source's active call; other numbers are inactive results; nt = no result given.

SMILES | Wee1 stabilizer | NF-kB neuron act | STAT1 act | APP 5'UTR act | APP transl inh | Hsp70 activator | Wee1 degr conf
CC1c2ccsc2CCN1C(=O)NC(=O)c1ccc(Cl)cc1 (centres undefined) | 13.6* | nt | nt | nt | nt | nt | -1.2
CCOc1ccc(S(=O)(=O)N(C)c2ccc(OCC(=O)N3c4ccc(C)cc4C4CN(C)CCC43)cc2)cc1 (centres undefined) | 13.4* | 1.04 | 91.9 | 15.3 | -15.4 | 0.2 | 0.2
CN(C)CCNC(=O)c1scc2c1CCCC2 | 0.8 | nt | nt | nt | nt | nt | nt
Cc1csc(NC(=O)c2ccc(C(=O)Nc3nc(C)cs3)cc2)n1 | -0.3 | nt | nt | nt | nt | nt | nt
NC(=O)c1ccccc1NC(=O)c1ccccc1Cl | 2.6 | nt | nt | nt | nt | nt | nt
COC(=O)c1ccc(COc2ccccc2/C=C(\C#N)C(=O)Nc2ccccc2C)cc1 | 20.3* | 1.25 | 97.4 | -6.0 | 6.0 | 0.0 | -0.6
O=S(=O)(Nc1nc2cc3c(cc2nc1Cl)OCCO3)c1ccccc1 | 1.9 | 0.76 | 102.3 | 0.5 | -0.5 | 0.0 | nt
COc1ccc(CNCCNC(=O)c2cccs2)c(OC)c1OC | 12.3* | 0.98 | 98.5 | -3.1 | 3.1 | -0.2 | -1.4
CCCCNC(=O)NC12CC3CC(CC(C3)C1)C2 | 22.4* | 0.97 | 95.1 | -4.2 | 4.2 | 0.2 | 3.4
O=C(NCc1ccccn1)c1cc(-c2ccccc2)nc2ccccc12 | 0.0 | 0.58 | 98.0 | -13.4 | 13.4 | -0.2 | nt
CSc1nsc(SCC(=O)Nc2nc3ccccc3s2)n1 | -2.8 | 1.16 | 100.7 | -10.3 | 10.3 | -0.4 | nt
CC1=NCCN1CCNC(=O)Nc1ccc(C(C)(C)C)cc1 | 14.9* | nt | nt | nt | nt | nt | 0.5
CCOC(=O)C(C(=O)Nc1ccccc1C)C1CCCCC1 (centres undefined) | -1.4 | 1.47 | 107.2 | 15.9 | -15.9 | -0.1 | nt
Cn1c(=O)c2c(ncn2CCCc2ccccc2)n(C)c1=O | 11.6* | 0.91 | 96.9 | 13.0 | -13.0 | 0.2 | 1.6
Cc1cc(C)nc(NS(=O)(=O)c2ccc(N/C=C/C(=O)c3ccc(Cl)cc3)cc2)n1 | 13.5* | 1.08 | 125.4 | -1.3 | 1.3 | -0.2 | 0.1
CCCn1c(=N)n(CC(=O)C(C)(C)C)c2ccccc21 | -2.0 | 0.84 | 109.2 | 13.0 | -13.0 | 0.0 | nt
Cc1ccc(/C=C/C(=O)OCc2nc(N)nc(Nc3ccccc3C)n2)o1 | 12.9* | 0.93 | 101.2 | 7.9 | -7.9 | -0.3 | -2.1
COc1ccc(CCNC(=O)C2CC(=O)N(C3CCCCCCC3)C2)cc1OC (centres undefined) | -0.9 | 0.97 | 103.8 | -2.8 | 2.8 | -0.4 | nt
O=S(=O)(c1ccc(Oc2ncnc3scc(-c4ccccc4)c23)cc1)N1CCOCC1 | 18.5* | 0.99 | 101.1 | 4.6 | -4.6 | 0.1 | 0.0
O=C(CC1C(=O)N(c2ccccc2)C(=S)N1c1ccccc1)c1ccc(Br)cc1 (centres undefined) | 67.0* | 1.11 | 106.0 | 15.9 | -15.9 | -0.3 | 0.6
O=C(NCc1csc(-c2ccccc2)n1)c1cc(F)cc2c1OCOC2 | 15.0* | nt | nt | nt | nt | nt | 0.4
Cc1ncoc1C(=O)Nc1ccc2c(c1)OCCO2 | 0.9 | 2.03 | 119.4 | 95.0 | -95.0 | 0.5 | nt
CCOCCCNC(=S)N1C2CCC1CC(NC(=O)NC13CC4CC(CC(C4)C1)C3)C2 (centres undefined) | 11.6* | 1.02 | 97.6 | 5.5 | -5.5 | 0.8 | 4.8
CCOC(=O)N/N=C/c1ccc(OC)c(O)c1 | 0.7 | 1.21 | 98.2 | 7.4 | -7.4 | -0.3 | nt
Cc1ccccc1NC(=S)NCCc1ccccc1 | -1.4 | 1.77 | 101.2 | 15.9 | -15.9 | -0.1 | nt
SMILES | Wee1 stabilizer | NF-kB neuron act | STAT1 act | APP 5'UTR act | APP transl inh | Hsp70 activator | Wee1 degr conf
O=C(NCc1ccccc1F)c1ccc2c(c1)OCO2 | 0.4 | 1.31 | 99.3 | 2.7 | -2.7 | -0.3 | nt
O=C(CC1C(=O)NCCN1Cc1ccc(-c2ccccc2)cc1)NCC1CC1 (centres undefined) | 1.7 | 1.02 | 94.6 | -5.3 | 5.3 | -0.3 | nt
COc1cccc2cc(C(C)N(CCCN3CCOCC3)C(=S)Nc3cc(C)ccc3C)oc12 (centres undefined) | 13.6* | 1.26 | 92.6 | 4.3 | -4.3 | -0.2 | 2.6
COc1cccc(CNCc2cccnc2)c1OCc1ccccc1 | 12.8* | 0.86 | 100.0 | 2.3 | -2.3 | -0.1 | -1.1
Cc1ccc(O)c(NC(=O)c2cc([N+](=O)[O-])ccc2Cl)c1 | 11.0* | 1.11 | 101.2 | 14.2 | -14.2 | -0.1 | 3.5
COc1ccc(NC(=O)c2cc3n(n2)C(C(F)(F)F)CC(c2ccc(OC)cc2)N3)cc1 (centres undefined) | -2.3 | 1.13 | 91.5 | 1.6 | -1.6 | -0.3 | nt
CC(C)Cc1nc2n[nH]c(N)c2c2c1COC(C)(C)C2 | -0.7 | 0.95 | 105.2 | 3.1 | -3.1 | -0.1 | nt
COc1cccc2cc(C(C)N(CCCN3CCOCC3)C(=S)Nc3ccc(C)c(C)c3)oc12 (centres undefined) | 32.8* | 1 | 95.3 | 19.9 | -19.9 | 0.0 | 0.3
CC(C)NC(=S)N=Nc1c(O)[nH]c2ccc(C(C)C)cc12 | 15.3* | 0.95 | 91.2 | -21.9 | 21.9 | -0.3 | -0.3
CCCSc1nc(C)c2cc(C)cc(C)c2n1 | 5.3 | 0.98 | 89.3 | -3.1 | 3.1 | -0.1 | nt
CCCNc1nc(Nc2ccc(C)cc2)nc(N2CCCC2)n1 | -0.7 | 1.2 | 96.7 | 8.4 | -8.4 | 0.1 | nt
CCN(CC)S(=O)(=O)c1ccc(C)c(C(=O)Oc2cccc(-c3cnc4ccccc4n3)c2)c1 | -0.6 | 1.3 | 105.0 | 95.7 | -95.7 | -0.3 | nt
Cc1cc(O)c(/C=N/c2ccccn2)c(=O)o1 | 0.6 | 1.14 | 104.5 | 11.6 | -11.6 | 0.0 | nt
COc1cccc(/C=N/NC(=O)c2cc3c(OC)c(OC)ccc3[nH]2)c1OC | 11.6* | 0.41 | 102.7 | -57.0 | 57.0* | -0.2 | 10.3*
Cn1c2c(c(=O)c3ccccc31)CCC(C)(C)O2 | 11.5* | 1.44 | 105.0 | 5.3 | -5.3 | -0.1 | 1.2
COc1ccc(/C=N/NC(=O)c2ccc3ccccc3c2)cc1OS(=O)(=O)c1ccc(NC(C)=O)cc1 | 14.4* | 0.61 | 94.1 | -71.5 | 71.5* | -0.1 | 13.0*
CC(=O)Nc1ccccc1C(=O)C(=O)Nc1ccc(C)c(F)c1 | 17.8* | 2.43 | 125.1 | 129.0 | -129.0 | 0.1 | 8.0
CC(=O)Nc1ccc(NC=C(C#N)C#N)cc1 | 2.7 | nt | nt | nt | nt | nt | nt
